Source: PubChem
Rows were chosen to be rich in hits. Some 1.3% of all compounds tested hit in one or more screens of this group.
PKA-R2B act = PKA-R2B complex activation. hit rate 0.079% among 340,000. activation, % at 11.4 µM. P22694+P31323. PKA-R2B holoenzyme dissociation, Cy5-IP20 fluorescence polarization; R2B truncated from residue 108, S112A mutant; 0% DMSO only, 100% 113 µM cGMP. AID 504700;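 active means activation above a cutoff set at the mean over all compounds plus 3 SD, cut at about 18% in these data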;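 further: higher means more holoenzyme dissociation and a rise in polarization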
IDE cell inh = inhibitors of human insulin-degrading enzyme in cells. P14735. HEK cells, FAbetaB cleavage, fluorescence polarization. inhibition, % at 5.59 µM. hit rate 0.41% among 320,000. AID 434962;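 active means percent inhibition above the average of all tested compounds plus 3 SD, set per screening campaign, cut at about 16% in these data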;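 further: IDE supplied by intact live HEK cells; FP after avidin binding of uncleaved biotin substrate so inhibition keeps polarization high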
Target sequence (P14735 whole entry, looked up): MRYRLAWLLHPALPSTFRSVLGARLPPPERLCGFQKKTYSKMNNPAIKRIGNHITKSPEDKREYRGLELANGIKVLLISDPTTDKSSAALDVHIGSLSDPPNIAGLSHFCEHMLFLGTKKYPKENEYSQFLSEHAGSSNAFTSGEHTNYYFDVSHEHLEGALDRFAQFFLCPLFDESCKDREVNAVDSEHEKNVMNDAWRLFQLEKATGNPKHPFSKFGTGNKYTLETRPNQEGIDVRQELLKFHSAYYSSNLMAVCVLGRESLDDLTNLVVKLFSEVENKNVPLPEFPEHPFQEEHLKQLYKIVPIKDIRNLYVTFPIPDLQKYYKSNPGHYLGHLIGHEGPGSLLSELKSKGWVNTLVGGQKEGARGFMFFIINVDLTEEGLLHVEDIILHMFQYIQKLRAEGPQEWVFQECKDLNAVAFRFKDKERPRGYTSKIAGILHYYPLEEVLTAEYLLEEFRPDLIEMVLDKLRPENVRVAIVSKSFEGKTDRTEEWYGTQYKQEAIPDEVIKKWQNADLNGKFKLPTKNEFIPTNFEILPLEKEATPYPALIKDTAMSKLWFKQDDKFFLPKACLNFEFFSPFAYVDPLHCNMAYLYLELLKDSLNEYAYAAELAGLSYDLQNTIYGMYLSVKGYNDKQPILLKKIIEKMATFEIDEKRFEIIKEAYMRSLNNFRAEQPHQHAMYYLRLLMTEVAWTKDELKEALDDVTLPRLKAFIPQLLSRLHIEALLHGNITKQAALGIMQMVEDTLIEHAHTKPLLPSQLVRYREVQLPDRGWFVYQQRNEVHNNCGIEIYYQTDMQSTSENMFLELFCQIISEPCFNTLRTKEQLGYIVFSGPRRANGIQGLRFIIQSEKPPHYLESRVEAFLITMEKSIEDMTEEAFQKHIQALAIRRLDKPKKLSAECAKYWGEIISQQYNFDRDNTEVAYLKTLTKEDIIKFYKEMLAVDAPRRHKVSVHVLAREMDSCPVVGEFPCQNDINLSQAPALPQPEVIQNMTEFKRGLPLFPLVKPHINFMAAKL
PKA-R1A act = activates the PKA-R1A holoenzyme complex; PKA-R1A dissociation, Cy5-IP20 fluorescence polarization; scaled: DMSO 0%, 113 µM cGMP 100%; activation, % at 11.4 µM; hit rate 0.083% among 340,000;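 active means percent activation above the mean of all tested compounds plus 3 SD, cut at about 19% in these data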;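 further: higher means more PKAc released from R1A so a rise in polarization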
Rin1-Abl PPI inh = blocks binding of human Rin1 to Abl; P00519+Q13671; AID 588664; inhibition, % at 7.35 µM; TR-FRET Rin1/Abl binding, biochemical; hit rate 0.4% among 360,000; in the data active means inhibition above about 5%, passing the limit was not always enough
E coli Lon inh = E. coli protease La inhibition; inhibition, % at 7.94 µM; P0A9M0; hit rate 0.42% among 360,000; purified E. coli Lon protease, fluorescence polarization; in the data active means inhibition above about 13%, passing the limit was not always enough
IDE act = activators of human insulin-degrading enzyme in cells; P14735; HEK cells, FAbeta-B cleavage, fluorescence polarization; 0% vehicle, 100% cell-free pure enzyme wells; activation, % at 5.96 µM; hit rate 0.073% among 340,000;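 active means activation above the mean of all tested compounds plus 3 SD, set per screening campaign, cut at about 17% in these data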
IDE inh confirm = confirmation of human insulin-degrading enzyme inhibitors in cells; inhibition, % at 5.59 µM; shares compounds with IDE cell inh; HEK cells, FAbetaB cleavage, fluorescence polarization; hit rate 51% among 1,200;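 active means mean inhibition across triplicate wells above the cutoff set by the earlier primary insulin-degrading enzyme screen, cut at about 16% in these data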
HEK293 tox = HEK cell cytotoxicity, counter-screen for IDE inhibitors; shares compounds with IDE cell inh; HEK293 cytotoxicity, ATP luminescence; inhibition, % at 5.59 µM; hit rate 28% among 1,200; in the data active means inhibition above about 22%
R2B FP artifact = fluorescence polarization artifact in PKA-R2B activator counter-screen; hit rate 6% among 270; activation, % at 11.4 µM; AID 504796; shares compounds with PKA-R2B act; FP artifact counterscreen; in the data active means activation above about 20%;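 further: Cy5 labelled IP20 peptide probe with compound but no PKA protein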
PKA-R2B act conf = confirmation of human PKA-R2B complex activators | shares compounds with PKA-R2B act | fluorescence polarization, activation | activation, % at 11.4 µM | hit rate 9% among 270; in the data active means activation above about 19%
Rin1 Abl conf = Rin1-Abl interaction inhibition confirmation. TR-FRET Rin1-Abl binding, purified proteins. hit rate 49% among 1,300. shares compounds with Rin1-Abl PPI inh. inhibition, % at 7.35 µM
GFP quench = quenches GFP fluorescence, counter-screen for Rin1-Abl inhibitors; hit rate 8.5% among 1,300; inhibition, % at 6.75 µM; shares compounds with Rin1-Abl PPI inh; inhibitors/quenchers counterscreen;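 further: ABL1-eGFP fusion protein alone without its partner RIN1-SBP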
GFP quench dose = quenches GFP in dose response, Rin1-Abl counter-screen. 230 tested, under 10 active. IC50, µM. shares compounds with Rin1-Abl PPI inh. GFP fluorescence interference/quenching counterscreen; call rule not given here;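 further: ABL1-eGFP fusion protein alone without its RIN1 binding partner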
E coli Lon conf = E. coli Lon inhibition confirmation. shares compounds with E coli Lon inh. purified E. coli Lon, fluorescence polarization. inhibition, % at 7.94 µM. hit rate 31% among 1,400. AID 602230; in the data active means inhibition above about 16%
Hits are given with their value; i = inactive; nt = no result given; + = active, no number. Unless noted, no stated cut-off is given here; in the data, active means inhibition above about 6.5%; inactive means the rest.

SMILES | PKA-R2B act | IDE cell inh | PKA-R1A act | Rin1-Abl PPI inh | E coli Lon inh | IDE act | IDE inh confirm | HEK293 tox | others
CC(=O)N/N=C/c1cc(C(C)C)cc(/C=N/NC(C)=O)c1O | i | 23 | i | i | 69 | i | 35 | i | E coli Lon conf=100
CCCNC(=O)c1cc(S(=O)(=O)N2CCCCC2)ccc1N1CCOCC1 | i | i | i | i | i | i | nt | nt
COc1ccc(CCn2c(-c3cccc([N+](=O)[O-])c3)nc3nc4ccccc4nc32)cc1OC | i | i | i | i | i | i | nt | nt
Cc1c(Cl)cccc1NC(=O)Cn1cccc1 | i | i | i | i | i | i | nt | nt
COc1cccc2sc(Nc3nc4ccc(NC(C)=O)cc4s3)nc12 | i | 24 | i | i | i | i | i | 117
Cc1cccc(-n2c(O)c(C=Nc3ccccc3-c3n[nH]c(=S)[nH]c3=O)c3ccccc3c2=O)n1 | i | 22 | i | i | i | i | 17 | i
C=CCNC(=O)c1ccc(-c2nc3ccccc3nc2-c2ccccc2)cc1 | 22 | i | i | i | i | i | nt | nt | R2B FP artifact=i;PKA-R2B act conf=i
COc1ccc(N2CCN(c3nc4c(c(=O)n(C)c(=O)n4C)n3Cc3ccccc3)CC2)cc1 | i | 20 | i | 5.8 | i | i | i | i | Rin1 Abl conf=7.7;GFP quench=i
N#Cc1ccc(-c2cccnc2)nc1SCC(=O)c1ccccc1 | i | 23 | i | i | i | i | 42 | i
Cc1cc(NC(=O)Cc2ccsc2)ccc1Br | i | i | i | i | i | i | nt | nt
CCNc1nnc(CSc2nc3ccccc3s2)s1 | i | 17 | i | i | i | i | i | i
C=CCc1ccc(OCC(O)CN2CCCCC2)c(OC)c1 (stereo unspecified) | i | i | i | i | i | i | nt | nt
C=CCN1C(=O)c2cccc3c(N4CCCCC4)ccc(c23)C1=O | i | 22 | i | i | 114 | i | 85 | 24 | E coli Lon conf=i
CC(=O)Nc1ccc(N2C(=O)c3cccc4c(O)ccc(c34)C2=O)cc1 | i | 95 | i | i | + | i | 26 | i | E coli Lon conf=+
CC1C/C(=C/c2cccn2C)C(=O)/C(=C/c2cccn2C)C1 (stereo unspecified) | i | 39 | i | i | i | i | 94 | 23
Nc1nnnn1/N=C/c1cc(Cl)cc(Cl)c1O | i | 19 | i | i | 49 | i | 43 | i | E coli Lon conf=73
Cc1cccc(C(=O)Nc2ccc(C(=O)c3ccccc3)cc2)c1 | nt | i | nt | i | i | nt | nt | nt
Cc1n[nH]c(C)c1N1C(=O)c2cccc3c(N4CCCCCC4)ccc(c23)C1=O | i | 122 | i | i | 69 | i | 26 | i | E coli Lon conf=i
COc1ccc(OC)c(S(=O)(=O)N(C(C)=O)c2ccc3oc(=O)sc3c2)c1 | i | i | i | i | i | i | nt | nt
Cc1ccccc1OCCCN1C(=O)C(=O)c2cccc(C)c21 | i | i | i | i | i | i | nt | nt
CC(=Nc1ccc(Br)cc1)c1sc2ccccc2c1O | i | 20 | i | i | i | i | 54 | i
COc1cc(OC)cc(-c2cc3ccccc3c(=O)o2)c1 | i | i | i | i | i | i | nt | nt
CCOC(=O)c1cnc(-n2nc(C)cc2C)[nH]c1=O | i | i | i | i | i | i | nt | nt
CN(C)c1ccc(N=Nc2ccc(S(=O)(=O)O)cc2)c2ccccc12 | 30 | i | i | i | i | i | nt | nt | R2B FP artifact=i;PKA-R2B act conf=i
CC1(c2cc(F)ccc2F)NC(=O)N(CC(=O)Nc2cccc(S(=O)(=O)N3CCCC3)c2)C1=O (stereo unspecified) | i | i | i | i | i | i | nt | nt
SMILES | PKA-R2B act | IDE cell inh | PKA-R1A act | Rin1-Abl PPI inh | E coli Lon inh | IDE act | IDE inh confirm | HEK293 tox | others
CCc1cccc(NC(=O)CCCCCC2NC(=O)NC2C)c1 (stereo unspecified) | i | 22 | i | 97 | i | i | i | i | Rin1 Abl conf=100;GFP quench=i;GFP quench dose=i
C[C@H](CO)N1C[C@H](C)[C@@H](CN(C)Cc2ccc(Oc3ccccc3)cc2)Oc2c(NC(=O)c3ccncc3)cccc2C1=O | i | 24 | i | 30 | i | i | i | 24 | Rin1 Abl conf=28;GFP quench=i
CCOc1cc(/C=C2\SC(=S)N(NC(=O)c3cccnc3)C2=O)ccc1O | nt | 41 | nt | i | i | nt | 148 | i
CCOC1=C/C(=C/c2c(N)n3nc(CC(=O)N4CCCC4)sc3nc2=O)C=CC1=O | i | 30 | i | i | i | i | 39 | i
CC(Sc1ncccn1)C(=O)NC1CCCC1 (stereo unspecified) | i | i | i | i | i | i | nt | nt
C/C(=N\N=C1\NC(=O)C(CC(=O)NCc2ccccc2)S1)C(C)C (stereo unspecified) | i | i | i | i | i | i | nt | nt
CC(C)(C)Nc1nc(SCC(=O)Nc2ccccc2)nc(N2CCOCC2)n1 | i | i | i | i | i | i | nt | nt
CCCCC(=O)NC(c1ccc(Cl)cc1)c1ccc2cccnc2c1O (stereo unspecified) | i | 19 | i | i | i | i | i | 99
COc1ccc(C(C(=O)NCC2CCCO2)N(C(=O)CNC(=O)c2ccco2)c2ccccc2)cc1OC (stereo unspecified) | i | i | i | i | i | i | nt | nt
O=C(OCC(=O)N1CCc2ccccc2C1)c1ccc(N2CCOCC2)c([N+](=O)[O-])c1 | i | i | i | i | i | i | nt | nt
O=[N+]([O-])c1ccccc1S(=O)(=O)Nc1cccc(-c2ccc(N3CCCC3)nn2)c1 | i | i | i | i | i | i | nt | nt
CCN(CC)c1ccc(/C=C(/C#N)c2nc3ccccc3[nH]2)c(OC(C)C)c1 | i | 141 | i | i | i | i | 149 | 32
